Experimental data published in PubChem BioAssay (NCI).
Compounds without any hit were thinned out: in the full panel of roughly 83,000, 20% have a hit.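 In brief: 96-well plates, 48 h treatment, single concentration, percent growth endpoint.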 Active and inactive are the calls of the source. The calls were made as follows: active = growth percent below 10; inactive = the rest.

How the values were obtained:
Experiment in all cases: NCI-60 one-dose screen, 48 h (100 = growth as untreated, 0 = no growth, -100 = all killed)
Details in all cases: 10 µM
[1] = system: SR leukemia
[2] = system: RPMI-8226 leukemia
[3] = system: OVCAR-8 ovarian
[4] = system: OVCAR-4 ovarian
[5] = system: SK-OV-3 ovarian
[6] = system: IGROV1 ovarian
[7] = system: OVCAR-3 ovarian
[8] = system: HS 578T breast
[9] = system: NCI/ADR-RES ovarian
[10] = system: T-47D breast
[11] = system: BT-549 breast
[12] = system: MDA-MB-435 melanoma
[13] = system: SW-620 colon
[14] = system: MCF7 breast
[15] = system: HCT-116 colon
[16] = system: HCC-2998 colon
[17] = system: KM12 colon
[18] = system: MDA-MB-468 breast
[19] = system: OVCAR-5 ovarian

Measured: growth

O=C(Cn1nc(-c2ccccc2)ccc1=O)NN1C(=O)c2ccccc2C1=O
inactive: [1] 91.4% | [2] 95.7% | [3] 81.9% | [4] 94.7% | [5] 117% | [6] 124% | [7] 125% | [8] 73.4% | [9] 91.2% | [10] 96.2% | [11] 110% | [12] 107% | [13] 115% | [14] 81.7% | [15] 106% | [16] 108% | [17] 103% | [18] 92.3%

O=[N+]([O-])c1ccc(-c2nc(-c3ccccc3)c(-c3ccccc3)n2-c2ccc(S(=O)(=O)Nc3ncccn3)cc2)cc1
inactive: [1] 45% | [3] 54.5% | [19] 72.8% | [4] 66.7% | [5] 104% | [6] 74.3% | [7] 51.7% | [8] 37.3% | [9] 42.4% | [10] 10.2% | [11] 10.7% | [13] 51.1% | [14] 29.3% | [15] 30.6% | [16] 42.9% | [17] 30.8% | [18] 40%

N#Cc1ccc(-c2nn(-c3ccc(C(=O)O)cc3)cc2CNc2cc(Cl)cc(C(F)(F)F)c2)cc1
inactive: [3] 20.1% | [19] 59.8% | [4] 27.8% | [5] 55.2% | [6] 34.7% | [7] 22% | [13] 21.2%
active: [1] 1.72% | [8] -0.292% | [9] 1.78% | [10] 8.34% | [11] -22.5% | [12] 9.7% | [14] 5.75% | [15] -2.71% | [16] -27.7% | [17] 4.92%

O=C1NC(=NC2CCCCCC2)N/C1=C\c1ccc2ncoc2c1
active: [7] -3.02% | [11] 9.37%
inactive: [2] 35.9% | [3] 27.3% | [19] 50.3% | [4] 62% | [5] 24.4% | [6] 34.6% | [8] 42% | [9] 41.1% | [10] 18.9% | [12] 37.8% | [13] 11.3% | [14] 13% | [15] 23.5% | [16] 68.8% | [17] 30%

COc1ccc(/C(CSc2nnc(-c3c[nH]c4ccccc34)n2-c2ccccc2)=N/O)cc1
active: [12] -5.25% | [18] 0.589%
inactive: [1] 10.9% | [3] 29.7% | [19] 55% | [4] 16.8% | [5] 52.1% | [6] 43.1% | [8] 38.8% | [9] 38.2% | [10] 10.4% | [11] 16.5% | [13] 39.4% | [14] 14.5% | [15] 28.1% | [16] 42.4% | [17] 21.2%

COc1ccc(/C=C/C(=O)c2ccc(S(=O)(=O)NCCNc3nc(Nc4ccc(F)cc4)nc(N(C)C)n3)cc2)cc1
active: [1] 3.4% | [14] -15.2% | [15] -67% | [17] -26.1% | [18] -3.57%
inactive: [3] 50.6% | [19] 42.5% | [4] 21.8% | [5] 76% | [6] 43.6% | [7] 15.7% | [8] 39% | [9] 28.1% | [10] 18.4% | [11] 36.2% | [13] 26.4% | [16] 59.3%

O=c1c2ccccc2nc(COc2ccccc2)n1/N=C/c1ccc(F)cc1
inactive: [2] 71.7% | [3] 94.4% | [19] 94.2% | [4] 76.9% | [5] 114% | [6] 105% | [7] 114% | [8] 90.5% | [9] 90.8% | [10] 57.4% | [11] 94.7% | [12] 86.2% | [13] 93.2% | [14] 80.4% | [15] 75.3% | [16] 104% | [17] 93.5% | [18] 78%

O=C(c1ccc(Cl)cc1)C1[C@H](c2ccccc2Br)[C@@H](c2ccccc2)NC12C(=O)Nc1ccc(Cl)cc12 (stereo partly specified)
inactive: [2] 10.8% | [3] 24.2% | [19] 20.8% | [4] 27% | [5] 42.9% | [6] 17.7% | [8] 27.6% | [10] 22% | [11] 75.9%
active: [7] 4.76% | [9] -60.1% | [12] -35.1% | [13] 8.7% | [14] 0.103% | [15] 7.63% | [16] -0.337% | [17] 8.12% | [18] -40.2%

COc1ccc(-c2nc(S(=O)(=O)c3ccc(C)cc3)c(S(=O)(=O)CC(=O)N(C)Cc3ccccc3)o2)cc1
inactive: [3] 29.2% | [19] 63.1% | [4] 68.5% | [5] 98.4% | [6] 66.3% | [8] 67.2% | [9] 28.8% | [11] 72.6% | [12] 32% | [16] 46.6% | [17] 57.5%
active: [2] -35.3% | [7] 1.33% | [10] -57.8% | [13] 9.27% | [14] 7.73% | [15] 6.34% | [18] -38.8%

Cc1noc2c(Cc3ccccc3)nn(CC(=O)N/N=C/c3ccc(Br)cc3)c(=O)c12
active: [3] 9.24% | [4] -61.9% | [7] -33.6% | [10] 8.11%
inactive: [1] 90.6% | [19] 62.5% | [5] 43.8% | [6] 53.4% | [8] 30.7% | [9] 58% | [12] 70.2% | [13] 54.6% | [14] 45.4% | [15] 24.7% | [16] 85.3% | [17] 73.8% | [18] 78.1%

c1ccc(C(=C(c2ccc(OCCN3CCCCC3)cc2)c2ccc(OCCN3CCCCC3)cc2)C2CCCC2)cc1
active: [2] -51.4% | [3] -48.8% | [19] -22.5% | [4] 1.48% | [5] -45.3% | [6] -85.8% | [7] -92.9% | [8] -9.63% | [10] -1.48% | [11] -54.7% | [12] -98.5% | [13] -62.6% | [14] -71.1% | [15] -62.8% | [16] -99.5% | [17] -80.5%
inactive: [9] 101%

COc1ccc(-c2nc(S(=O)(=O)c3ccccc3)c(S(C)(=O)=O)o2)cc1
active: [2] -39.9% | [3] -28.3% | [19] -77.2% | [4] -87% | [7] -81.8% | [9] 0.892% | [10] -64.5% | [11] 3.82% | [12] -60.2% | [13] -25.3% | [14] -57.5% | [15] 0.823% | [16] -26.8% | [18] -88.1%
inactive: [5] 97.9% | [6] 77.2% | [8] 75.2% | [17] 66%

COc1ccc2[nH]c(O)c(N=NC(=O)COc3ccc(NC(=O)Nc4ccc(Cl)c(Cl)c4)cc3)c2c1
inactive: [2] 11.1% | [9] 84.4%
active: [3] -69.2% | [19] -21.8% | [4] -92.7% | [5] -12.4% | [6] -4.72% | [7] -44.5% | [8] -3.4% | [10] -72.1% | [11] -20.6% | [12] -88.8% | [13] 3.28% | [14] -26% | [15] -42% | [16] -67.4% | [17] -31% | [18] -57.8%

CN1CCN(c2ccc(C(=O)/C=C/c3ccc(C#N)cc3)cc2)CC1
inactive: [3] 92% | [19] 127% | [4] 85% | [5] 86.6% | [6] 68.1% | [7] 79.9% | [8] 93.8% | [9] 80.8% | [10] 87.4% | [11] 91.1% | [12] 28.1% | [13] 35.5% | [15] 18% | [16] 47% | [17] 46.8%
active: [2] 5.21% | [14] 6.57%

O=C(c1ccc(Cl)cc1)C1[C@H](c2ccc(Br)cc2)[C@@H](c2ccccc2)NC12C(=O)Nc1ccc(Br)cc12 (stereo partly specified)
active: [2] -6.16% | [3] -56.7% | [19] -91.2% | [4] -0.87% | [5] 2.89% | [6] -78.3% | [7] -89.7% | [8] -16.6% | [9] -85.6% | [10] -54% | [11] -73.3% | [12] -88.8% | [13] -71.6% | [14] -43.3% | [15] 1.39% | [16] -98.5% | [17] -50.8% | [18] -98.9%

CN1CCCN(Cc2ccc(C(=O)Nc3cccc(Nc4ccc5cc(O)ccc5n4)c3)cc2C(F)(F)F)CC1
active: [2] -20.5% | [13] -25.8% | [14] -22.8% | [15] 3.55% | [16] -15.1% | [18] 5.76%
inactive: [3] 101% | [19] 131% | [4] 77.2% | [5] 116% | [6] 88.6% | [7] 76.9% | [8] 61.9% | [9] 90.7% | [10] 88.7% | [11] 98% | [12] 37.9% | [17] 25.8%

O=C(N=Nc1c(O)[nH]c2ccc(Br)cc12)c1ccc2nc(-c3ccccc3)[nH]c2c1
inactive: [9] 76.7%
active: [1] -5.76% | [3] -94.5% | [4] -92.1% | [5] -54.9% | [6] -39% | [7] -69.7% | [8] -25.9% | [10] -67.4% | [11] -71% | [13] -60% | [14] -53.4% | [15] -28.3% | [16] -78% | [17] 2.92% | [18] -85.8%
